Bioassay records as filed in PubChem BioAssay.
RGS12 GoLoco inh = inhibitors of human Gai1-RGS12 GoLoco interaction (red fluorophore) | 0.44% of 230,000 active | Gai1:RGS12 GoLoco peptide FP, rhodamine, 10 min | AID 880 | Potency, µM (doses to about 61.6 µM), most hits filed as inhibitors | P63096; active means well fitted inhibition curve with a large enough effect, not every such curve was filed as active; inactive means no such curve, though single readings can be large or run the other way; further: nearly all actives have a fitted effect of over 30% in size
MLL CXXC-DNA inh = MLL CXXC-DNA interaction inhibition. 0.037% of 290,000 active. Potency, µM (series often up to 115 µM), hits mostly inhibitors. AID 2662. MLL-CXXC / FITC-HOXA9 DNA fluorescence polarization; active means well fitted inhibition curve with a large enough effect in the polarisation, with a control signal flat, not every such curve was filed as active; inconclusive means small, poorly fitted or top-dose-only effect, or effect the other way, or a change in a side signal; inactive means no such curve, though single readings can be large or run the other way; the % refers to the polarisation
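Steps: dispense CXXC domain solution (7 uM) → pin compounds or unlabeled HOX-A9 DNA control → 5 min ambient → add FLSN-HOX-A9 solution (50 nM) → spin → 30 min ambient → fluorescence polarization. Tris pH 7.5/NaCl/DTT/BSA buffer.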
Menin MLL FP TR = inhibitors of human menin-MLL interaction, mutant MLL peptide. 0.23% of 270,000 active. O00255. Potency, µM (series often up to 61.6 µM), most hits filed as inhibitors. AID 1768. Menin + Texas Red MLL mutant peptide, fluorescence polarization; active means well fitted inhibition curve with a large enough effect in the polarisation, with a control signal flat, not every such curve was filed as active; inconclusive means small, poorly fitted or top-dose-only effect, or effect the other way, or a change in a side signal; inactive means no such curve, though single readings can be large or run the other way; the % refers to the polarisation
Target sequence (O00255 whole entry, looked up): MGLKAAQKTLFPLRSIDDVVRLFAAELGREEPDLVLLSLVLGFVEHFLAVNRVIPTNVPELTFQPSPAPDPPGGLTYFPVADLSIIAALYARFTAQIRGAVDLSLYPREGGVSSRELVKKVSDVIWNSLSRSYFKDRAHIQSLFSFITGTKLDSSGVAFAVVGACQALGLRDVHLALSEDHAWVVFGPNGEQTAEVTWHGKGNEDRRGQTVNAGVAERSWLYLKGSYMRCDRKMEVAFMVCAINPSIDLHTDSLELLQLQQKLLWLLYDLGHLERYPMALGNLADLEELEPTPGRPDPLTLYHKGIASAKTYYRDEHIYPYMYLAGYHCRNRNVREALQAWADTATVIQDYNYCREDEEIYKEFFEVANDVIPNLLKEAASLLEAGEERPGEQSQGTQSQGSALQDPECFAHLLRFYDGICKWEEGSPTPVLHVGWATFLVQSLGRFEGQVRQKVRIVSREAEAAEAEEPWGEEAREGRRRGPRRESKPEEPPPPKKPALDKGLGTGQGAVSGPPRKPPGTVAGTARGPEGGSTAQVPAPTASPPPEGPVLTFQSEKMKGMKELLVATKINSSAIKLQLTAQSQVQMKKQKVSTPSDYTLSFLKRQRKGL
Menin MLL FP FL = menin-MLL binding inhibition, fluorescein peptide. Fluorescence polarization, fluorescein-MLL peptide displacement from menin. FP activity change, % at 61.4 µM. 290,000 tested, under 10 active; active means well fitted curve in the direction sought with a large enough effect in the polarisation, not every such curve was filed as active; inconclusive means small, poorly fitted or top-dose-only effect, or effect the other way, or a change in a side signal; inactive means no such curve, though single readings can be large or run the other way; the % refers to the polarisation
Hits are given with their value; - = inactive; ? = inconclusive; . = no result shown; ! = repeats disagree; [ ] = dose if it differs, or a comment. This is one part of a sample in which hits are shown more often than they occur.

SMILES	RGS12 GoLoco inh	MLL CXXC-DNA inh	Menin MLL FP TR	Menin MLL FP FL
OC(c1nc2ccccc2[nH]1)C(O)c1nc2ccccc2[nH]1 (configuration not stated)	.	-	-	-
Cc1[nH]c(=O)cc2ccccc12	8.9µM	-	-	-
COc1ccc(N)c2c1C(=O)c1ccccc1C2=O	-	?	?	-
CN(C)c1ncc2nc(-c3ccccc3)c(=O)n(-c3ccccc3)c2n1	-	.	-	?
O=C1c2cccc(O)c2C(=O)c2c(O[C@@H]3O[C@H](CO)[C@@H](O)[C@H](O)[C@@H]3O)cccc21	-[14.2 µM]	.	.	.
CC(C)N1CC2=C(OC(N)=C(C#N)C2c2cccnc2)/C(=C/c2cccnc2)C1 (configuration not stated)	-	-	25µM	-
O=C(COC(=O)c1ccc(O)cc1)Nc1ccc(N2CCCCC2)cc1	-	-	-	-
COc1ccc(C2c3sc(=O)[nH]c3SCC2C(N)=O)cc1 (configuration not stated)	-	-	.	-
O=C1C(=Cc2cccn2-c2ccc(O)cc2)C(=O)c2ccccc21	20µM	?	?	?
Cc1nnc(NN)n(N)c1=O	8.9µM	-	.	-
CCCC(=O)O[C@]1(C(=O)CCl)[C@H](C)C[C@@H]2[C@H]3CCC4=CC(=O)C=C[C@]4(C)[C@@]3(F)C(=O)C[C@@]21C	.	-	-	-
CN1CCN(c2ncc3nc(-c4cccs4)c(=O)n(CCC#N)c3n2)CC1	-	.	-	?
O=C(O)C1Nc2c(O)cc(Cl)c([N+](=O)[O-])c2C2C=CCC12 (configuration not stated)	10µM	-	?	?
Cc1nnc(Sc2cc(NCCCO)c([N+](=O)[O-])c3nonc23)s1	7.9µM	-	?	-
CCC[N+]1(CC#CC(O)(c2ccccc2)C2CCCCC2)CCCCC1 (configuration not stated)	-	-	.	-
c1ccc2[nH]c(CN3CCOCC3)nc2c1	-	-	-	-
FC(F)Sc1ccc(NC(=S)NCc2ccccc2)cc1	-	-	?	-
O=C1CCCc2c1sc1nc3n(c(=O)c21)CCCCC3	-	-	-	-
Cc1ccc(-n2sc3ccccc3c2=O)cc1	10µM	-	-	-
CCCN(CCc1cccs1)[C@H]1CCc2c(O)cccc2C1	.	-	-	-
O=C(O)c1cc(-c2ccc(/C=C3/SC(=S)N(Cc4ccccc4)C3=O)o2)ccc1Cl	-	?	-	?
C[N+]1(CC(O)COCC2COc3ccccc3O2)CCOCC1 (configuration not stated)	2µM	-	-	-
CN(C)c1ccc(NC(=O)CSCc2nc3c(nnn3Cc3ccc(F)cc3)c(=O)[nH]2)cc1	3.55µM	-	?	?
Cc1nnc(Nc2ccccc2)n(N)c1=O	-	-	-	-
CS(=O)(=O)N(CC(O)Cn1c2ccccc2c2ccccc21)c1ccccc1 (configuration not stated)	-	-	-	-
SMILES	RGS12 GoLoco inh	MLL CXXC-DNA inh	Menin MLL FP TR	Menin MLL FP FL
FC(F)(F)c1nc2cc3nc4ccccc4[nH]c3cc2n1	16µM	-	.	?
Cc1cc(C)c2c(=O)n(CC(=O)NC3CCCC3)sc2n1	3.5µM	-	.	-
O=C1C=CC(=O)C2=C1C1c3ccccc3C2c2ccccc21	18µM	.	?	-
CN1CCC(=C2c3ccccc3C=Cc3ccccc32)CC1	-	-	?	-
COc1cc2ccc(=O)oc2cc1O	28.2µM!	.	-	?
COC(=O)[C@H]1C[C@@H]1[C@H](NC(C)=O)c1ccccc1	1.26µM	.	-	-
Cc1cccc(N=Nc2c(C)c(C#N)c(O)[nH]c2=O)c1	5µM	?	-	?
CCCCC(=Nc1ccc(N)cc1)C1=C(O)C(C(=O)OC)C(C)(C)CC1=O (configuration not stated)	25.1µM	-	?	-
C[n+]1ccc(/C=C/c2ccc3ccccc3c2)cc1	-	.	.	.
CCCCCCCCCCCCC/C=C/[C@@H](O)[C@@H](N)COP(=O)(O)O	22µM!	.	-	-
CO[C@@H]1COC(=O)[C@H](C)NC(=O)C/C=C\[C@@H](C)[C@@H](NS(=O)(=O)c2ccc(C)cc2)COC(=O)C/C=C\[C@@H]1C	.	.	-[11.7 µM]	-[11.7 µM]
CCC(=O)NC1=C(Cl)C(=O)C(NC(=O)CC)=C(Cl)C1=O	1.3µM	-	.	-
CCn1c2ccccc2c2cc(/C=N/NC(=O)c3ccccc3)ccc21	-	-	25µM	-
O=C(CC1SC(=NCCc2ccccc2)N(/N=C/c2cccs2)C1=O)Nc1ccc(Cl)cc1 (configuration not stated)	-	-	40µM	-
COc1ccc(C(=O)OCC[N+]2(C)CCOCC2)cc1	7.94µM	-	-	-
CC(C)C[C@@H](C(=O)N[C@@H](Cc1c[nH]c2ccccc12)C(N)=O)N1C[C@]2(CCCN2C(=O)[C@H](Cc2ccccc2)NC(=O)[C@H](Cc2ccccc2)NC(=O)[C@H](CCC(N)=O)NC(=O)[C@H](CCC(N)=O)NC(=O)[C@@H]2CCCN2C(=O)[C@H](CCCCN)NC(=O)[C@@H]2CCCN2C(=O)[C@@H](N)CCCNC(=N)N)CC1=O	.	.	-	-
C=C(C)C(=O)C1CCCCC1	-	.	-	-
N#Cc1c(N)sc2c1CCCCCC2	.	-	-	-
COc1ccc(N(CC(O)Cn2c3ccccc3c3ccccc32)S(=O)(=O)c2ccccc2)cc1 (configuration not stated)	-	-	25µM	-
COc1cc(/C=N/NC(=O)C2c3ccccc3Oc3ccccc32)ccc1O	-	-	2.82µM	-
O=C(CNCC1CCCCC1)Nc1ccc(N2CCCCC2)cc1	-	-	?	-
Cc1c(C#N)c(O)[nH]c(=O)c1N=Nc1ccc(Br)cc1C(=O)O	.	-	?	?
C[N+]1(CCCCSc2ccc(O)cc2)CCCCC1	0.63µM	-	-	-
Nc1ccc(O)c2c1C(=O)c1ccccc1C2=O	-	-	?	-
CC(=Nc1ccccc1N)c1c(C)cc(=O)n(O)c1O	.	.	?	-
SMILES	RGS12 GoLoco inh	MLL CXXC-DNA inh	Menin MLL FP TR	Menin MLL FP FL
CC(=O)OC(C(=O)c1ccccc1)c1ccccc1 (configuration not stated)	16µM	.	.	.
COc1ccc(COC(=O)N/N=C2/C[C@@H](O)[C@@H](O)[C@@H]3[C@@H]4C(=O)N(C5CCCCC5)C(=O)[C@H]4CC[C@H]23)cc1	.	.	-[11.7 µM]	-[11.7 µM]
CCCCCCOC(=O)C[N+](C)(C)CCOC1CC2CCC1(C)C2(C)C (configuration not stated)	-	-	16µM	-
CC(=O)Nc1ccc(-c2cc(-c3ccc(NC(C)=O)cc3)nc(-c3ccccc3)n2)cc1	-	-	6.3µM	-
COC(=O)[C@H](Cc1ccccc1)NC(=O)C/C=C\[C@@H](C)[C@@H](CO)OC	.	.	-[11.7 µM]	-[11.7 µM]
CCN1/C(=C/c2ccc3cc(C)ccc3[n+]2CC)Sc2ccccc21	-	?	?	?
CCN1C(C)=C(C)S/C1=C1\SC(=S)N(NC(C)=O)C1=O	-	-	-	-
CCCCN(CCCC)CC(O)c1cc(Cl)cc2c1-c1ccc(Cl)cc1/C2=C/c1ccc(Cl)cc1 (configuration not stated)	.	-	-	-
COc1ccc(OC)c(N)c1	-	-	25µM	-
